Experimental data: publication PMC5540273 (PLoS ONE, 2017)

Test system: MARK1
Conditions: concentration: 1 μM,replicates: in singlicate; n = 1
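Note: KINOMEscan kinase panel screen.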

SMILES	%Inh [%]
CC(=O)Nc1ccc(-c2cc3ncnc(SCC(=O)O)c3s2)cc1	0
Cn1ccc2ncnc(Oc3ccc(NC(=O)Nc4cc(C(C)(C)C)on4)c(Cl)c3)c21	4
O=C(Nc1cccc(Oc2ccc3nccn3n2)c1)Nc1cccc(C(F)(F)F)c1	14
COC(=O)c1cccc(NC(=O)NC2CCN(c3ccnc(NCc4ccc(F)cc4)n3)CC2)c1 [GSK1379860]	0
CN(c1cccc(CNc2nc(Nc3ccc4c(c3)CC(=O)N4)ncc2C(F)(F)F)c1)S(C)(=O)=O	47
Cn1ccc2ncnc(Oc3ccc(NC(=O)Nc4cccc(C(F)(F)F)c4)c(Cl)c3)c21	0
C[C@@H](Oc1cc(-n2cnc3cc(-c4cnn(C)c4)ccc32)sc1C(N)=O)c1ccccc1Cl [GSK580432]	63
COC(=O)Nc1nc2cc(Oc3ccc(NC(=O)Nc4cc(C(F)(F)F)ccc4Cl)cc3)ccc2[nH]1.Cl [GW697465]	0
O=c1[nH]cc(-c2ccc(O)cc2)c2sc(-c3ccncc3)cc12 [GSK1033723]	0
C[C@@H]1CCN(C(=O)N2CCCC2)C[C@@H]1N(C)c1ncnc2[nH]ccc12	0
COc1ccc(Nc2nccc(N3CCC(NC(=O)c4cccc(C#N)c4)C3)n2)cc1 (centres unmarked) [GSK1379730]	1
CN(c1ccccc1CNc1nc(Nc2ccc3c(c2)CC(=O)N3)ncc1C(F)(F)F)S(C)(=O)=O	53
CSc1nccc(-c2c(-c3ccc(F)cc3)ncn2CCCN2CCOCC2)n1.Cl [SB-217146]	15
CC(=O)Nc1nc2cnc(Nc3cc(NC(=O)c4cccc(CC(C)(C)C#N)c4)ccc3C)nc2s1	8
C[C@@H](Oc1cc(-n2cnc3ccc(-c4ccncc4)cc32)sc1C(N)=O)c1ccccc1Cl [GSK483724]	8
CS(=O)c1ccc(-c2coc3ccc(-c4n[nH]c(=O)o4)cc23)cc1 (centres unmarked)	15
CS(=O)(=O)Nc1ccc(-c2ccnc3[nH]ccc23)cc1 [GSK993273]	0
Cl.Cl.NC[C@H](CC1CCCCC1)NC(=O)c1ccc(-c2ccnc3[nH]ccc23)s1 [GSK1581428]	26
COc1cc2nccc(Nc3ccc(Oc4ccccc4)cc3)c2cc1OC.Cl [GI261656]	0

SMILES	%Inh [%]
COc1cc2c(Nc3ccc(NC(=O)c4ccccc4)cc3)ncnc2cc1OCCCN1CCOCC1 [GSK301329]	0
Cn1ccc2ncnc(Oc3ccc(NC(=O)Nc4cccc(C(F)(F)F)c4)c(F)c3)c21	13
O=C(NOCC1CC1)c1cc(Br)c(F)c(F)c1Nc1ccc(I)cc1Cl	0
O=C1NCCc2[nH]c(-c3ccncc3)cc21	22
Cc1n[nH]c2cc(Nc3ccnc(Nc4cccc(CN5CCOCC5)c4)n3)ccc12 [GW682569]	4
COc1cccc(C2=C(Nc3cccc(Cl)c3)C(=O)NC2=O)c1 [SB-341556]	0
COc1cccc(CNC(=O)NC2CCN(c3ccnc(Nc4cc(OC)c(OC)c(OC)c4)n3)C2)c1 (centres unmarked) [GSK1379765]	0
Cl.Nc1n[nH]c2cc(-c3ccccn3)ccc12 [GSK2189892]	0
Cc1ccc(CC(=O)N2CCc3cc(-c4cn(C)c5ncnc(N)c45)ccc32)cc1 [GSK2634758]	2
CN(c1ccc2c(c1)nc(NCc1ccc(F)cc1)n2C)c1ccnc(Nc2ccc(CS(C)(=O)=O)cc2)n1.Cl [GW813244]	0
Cl.c1ccc(Oc2ccc(Nc3ccnc4cc(-c5ccc(CN6CCNCC6)o5)ccc34)cc2)nc1 [GW567142]	0
CC(C)S(=O)(=O)N1CCN(Cc2ccc3c(c2)nc(NC(=O)c2ccsc2)n3C[C@H](O)c2ccccc2)CC1 [GW635815]	6
Cc1nnc(-c2ccc3occ(-c4ccc(S(C)=O)cc4)c3n2)o1 (centres unmarked)	0
OCCn1cc(-c2cnc3nnn(Cc4ccc5ncccc5c4)c3n2)cn1	0
CCn1c(-c2nonc2N)nc2cncc(CNC3CCNCC3)c21.Cl [SB-747651]	0
NC(=O)c1ccc(-c2cc3ncnc(SCC(=O)O)c3s2)cc1	0
Cn1cc(-c2cccc3c(N)c(C(N)=O)nnc23)cn1	0
CCCC(=O)Nc1n[nH]c2ncccc12 [SB-601436]	0

Test system: MARK2
Conditions: concentration: 1 μM,replicates: in singlicate; n = 1

SMILES	%Inh [%]
CC(=O)Nc1ccc(-c2cc3ncnc(SCC(=O)O)c3s2)cc1	17
Cn1ccc2ncnc(Oc3ccc(NC(=O)Nc4cc(C(C)(C)C)on4)c(Cl)c3)c21	0
O=C(Nc1cccc(Oc2ccc3nccn3n2)c1)Nc1cccc(C(F)(F)F)c1	12
COC(=O)c1cccc(NC(=O)NC2CCN(c3ccnc(NCc4ccc(F)cc4)n3)CC2)c1 [GSK1379860]	0
CN(c1cccc(CNc2nc(Nc3ccc4c(c3)CC(=O)N4)ncc2C(F)(F)F)c1)S(C)(=O)=O	39
Cn1ccc2ncnc(Oc3ccc(NC(=O)Nc4cccc(C(F)(F)F)c4)c(Cl)c3)c21	6
C[C@@H](Oc1cc(-n2cnc3cc(-c4cnn(C)c4)ccc32)sc1C(N)=O)c1ccccc1Cl [GSK580432]	61
COC(=O)Nc1nc2cc(Oc3ccc(NC(=O)Nc4cc(C(F)(F)F)ccc4Cl)cc3)ccc2[nH]1.Cl [GW697465]	0
O=c1[nH]cc(-c2ccc(O)cc2)c2sc(-c3ccncc3)cc12 [GSK1033723]	0
C[C@@H]1CCN(C(=O)N2CCCC2)C[C@@H]1N(C)c1ncnc2[nH]ccc12	50
COc1ccc(Nc2nccc(N3CCC(NC(=O)c4cccc(C#N)c4)C3)n2)cc1 (centres unmarked) [GSK1379730]	0
CN(c1ccccc1CNc1nc(Nc2ccc3c(c2)CC(=O)N3)ncc1C(F)(F)F)S(C)(=O)=O	37
CSc1nccc(-c2c(-c3ccc(F)cc3)ncn2CCCN2CCOCC2)n1.Cl [SB-217146]	0
CC(=O)Nc1nc2cnc(Nc3cc(NC(=O)c4cccc(CC(C)(C)C#N)c4)ccc3C)nc2s1	3
C[C@@H](Oc1cc(-n2cnc3ccc(-c4ccncc4)cc32)sc1C(N)=O)c1ccccc1Cl [GSK483724]	0
CS(=O)c1ccc(-c2coc3ccc(-c4n[nH]c(=O)o4)cc23)cc1 (centres unmarked)	23
CS(=O)(=O)Nc1ccc(-c2ccnc3[nH]ccc23)cc1 [GSK993273]	0
Cl.Cl.NC[C@H](CC1CCCCC1)NC(=O)c1ccc(-c2ccnc3[nH]ccc23)s1 [GSK1581428]	58
COc1cc2nccc(Nc3ccc(Oc4ccccc4)cc3)c2cc1OC.Cl [GI261656]	0

SMILES	%Inh [%]
COc1cc2c(Nc3ccc(NC(=O)c4ccccc4)cc3)ncnc2cc1OCCCN1CCOCC1 [GSK301329]	0
Cn1ccc2ncnc(Oc3ccc(NC(=O)Nc4cccc(C(F)(F)F)c4)c(F)c3)c21	9
O=C(NOCC1CC1)c1cc(Br)c(F)c(F)c1Nc1ccc(I)cc1Cl	13
O=C1NCCc2[nH]c(-c3ccncc3)cc21	12
Cc1n[nH]c2cc(Nc3ccnc(Nc4cccc(CN5CCOCC5)c4)n3)ccc12 [GW682569]	9
COc1cccc(C2=C(Nc3cccc(Cl)c3)C(=O)NC2=O)c1 [SB-341556]	0
COc1cccc(CNC(=O)NC2CCN(c3ccnc(Nc4cc(OC)c(OC)c(OC)c4)n3)C2)c1 (centres unmarked) [GSK1379765]	0
Cl.Nc1n[nH]c2cc(-c3ccccn3)ccc12 [GSK2189892]	0
Cc1ccc(CC(=O)N2CCc3cc(-c4cn(C)c5ncnc(N)c45)ccc32)cc1 [GSK2634758]	0
CN(c1ccc2c(c1)nc(NCc1ccc(F)cc1)n2C)c1ccnc(Nc2ccc(CS(C)(=O)=O)cc2)n1.Cl [GW813244]	0
Cl.c1ccc(Oc2ccc(Nc3ccnc4cc(-c5ccc(CN6CCNCC6)o5)ccc34)cc2)nc1 [GW567142]	0
CC(C)S(=O)(=O)N1CCN(Cc2ccc3c(c2)nc(NC(=O)c2ccsc2)n3C[C@H](O)c2ccccc2)CC1 [GW635815]	34
Cc1nnc(-c2ccc3occ(-c4ccc(S(C)=O)cc4)c3n2)o1 (centres unmarked)	0
OCCn1cc(-c2cnc3nnn(Cc4ccc5ncccc5c4)c3n2)cn1	0
CCn1c(-c2nonc2N)nc2cncc(CNC3CCNCC3)c21.Cl [SB-747651]	0
NC(=O)c1ccc(-c2cc3ncnc(SCC(=O)O)c3s2)cc1	8
Cn1cc(-c2cccc3c(N)c(C(N)=O)nnc23)cn1	27
CCCC(=O)Nc1n[nH]c2ncccc12 [SB-601436]	0
